The values below come from PubChem BioAssay AID493210 (National Center for Advancing Translational Sciences (NCATS), 2011).

The list shows a part of the results. Activity calls are given as the source filed them. Calls follow the shape of the full dose curve.

The target of the assay is Aldehyde dehydrogenase 1A1 (Homo sapiens) (UniProt P00352). Nature of the assay: Inhibitors of Aldehyde Dehydrogenase 1 (ALDH1A1): Followup Confirmation and Counterscreen. Conditions: purified ALDH1A1, NADH fluorescence, propionaldehyde/NAD+. From the text: Aldehyde dehydrogenase 1 (ALDH1A1) catalyzes the NAD+ dependent oxidation of a variety of endogenous and exogenous aldehydes to the corresponding carboxylic acids. The enzyme is the critical step in the metabolic activation of retinoic acid, which plays essential roles as nuclear receptor ligand. […] See [1] through for more information on ALDH1A1. Inhibition of ALDH1A1 activity was screened by utilizing propionaldehyde as an electron donor and NAD+ as an electron acceptor/cofactor. An increase in the fluorescence intensity due to conversion of NAD+ to NADH was used to measure the enzyme activity. See [5] for screening methodology used. References: [1] Manzer R, Qamar L, Estey T, Pappa A, Petersen DR, Vasiliou V. Molecular cloning and baculovirus expression of the rabbit corneal aldehyde dehydrogenase (ALDH1A1) cDNA. DNA Cell Biol. 2003 May;22(5):329-38. Collard F, Vertommen D, Fortpied J, Duester G, Van Schaftingen E. Identification of 3-deoxyglucosone dehydrogenase as aldehyde dehydrogenase 1A1 (retinaldehyde dehydrogenase 1). Biochimie. 2007 Mar;89(3):369-73. Ziouzenkova O, Orasanu G, Sharlach M, Akiyama TE, Berger JP, Viereck J, Hamilton JA, Tang G, Dolnikowski GG, Vogel S, Duester G, Plutzky J. Retinaldehyde represses adipogenesis and diet-induced obesity. Nat Med. 2007 Jun;13(6):695-702. Molotkov A, Duester G. Genetic evidence that retinaldehyde dehydrogenase Raldh1 (Aldh1a1) functions downstream of alcohol dehydrogenase Adh1 in metabolism of retinol to retinoic acid. J Biol Chem. 2003 Sep 19;278(38):36085-90. […] Quantitative high-throughput screening: a titration-based approach that efficiently identifies biological activities in large chemical libraries. […]
Chain of Aldehyde dehydrogenase 1A1 (Homo sapiens) (P00352 whole entry, looked up): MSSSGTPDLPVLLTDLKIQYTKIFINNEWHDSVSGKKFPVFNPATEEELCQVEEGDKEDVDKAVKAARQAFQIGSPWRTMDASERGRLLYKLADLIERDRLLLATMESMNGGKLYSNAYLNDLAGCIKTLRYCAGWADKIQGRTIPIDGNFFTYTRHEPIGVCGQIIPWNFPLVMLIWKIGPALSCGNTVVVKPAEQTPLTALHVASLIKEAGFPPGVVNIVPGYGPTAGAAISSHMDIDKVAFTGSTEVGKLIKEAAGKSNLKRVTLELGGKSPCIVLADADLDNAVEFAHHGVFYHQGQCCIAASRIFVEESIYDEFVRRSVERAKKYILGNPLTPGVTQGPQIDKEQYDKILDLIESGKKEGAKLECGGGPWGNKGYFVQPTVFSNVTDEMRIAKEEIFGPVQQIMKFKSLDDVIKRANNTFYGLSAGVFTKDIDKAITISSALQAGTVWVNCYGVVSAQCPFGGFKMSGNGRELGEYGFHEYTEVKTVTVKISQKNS
Buffer: 100 mM Hepes pH 7.5, 0.01% Tween 20. […] The plates were immediately transferred to and read twice on ViewLux High-throughput CCD imager (Perkin-Elmer) 20 minutes apart using 360 nm excitation and 450 nm emission fluorescence protocol. The fluorescence intensity difference between the second and the first time points was used to compute reaction progress.
Consider `O=C(CN(Cc1ccccc1)C(=O)c1ccc2c(c1)OCCO2)NCc1ccc2c(c1)OCO2`, for which the Potency is 398 nM (active).

Consider `Cc1cccc2c1N(CC(=O)OC(C)C)C(=O)C2=O`, for which the Potency is 22.4 nM (active).

On to `CC1CCCN(C(=O)c2ccc3c(c2)C(=O)N(CCC2=CCCCC2)C3=O)C1` (stereo not drawn), for which the Potency is 1260 nM (active).
